APP 5'UTR act: activates APP 5'UTR luciferase reporter; activation, % at 2 µM; SH-SY5Y APP 5'UTR luciferase reporter, luminescence; zero percent = DMSO vehicle wells; AID 1276; 190,000 compounds, 1% hits;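 active = activation above a set limit, based on mean plus 3 SD of controls, cut at about 140% in these data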
Wee1 stabilizer: blocks degradation of human Wee1 kinase; HeLa Luc-Wee1K328M stability, luciferase luminescence; 100% = proteasome inhibitor MG132 effect; reporter increase, % at 5 µM; 220,000 compounds, 1.2% hits; AID 1321;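 active = activation above the mean of all tested compounds plus 3 SD, set per screening run, cut at about 8.8% in these data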;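 also: cells exposed to compound for 20 h before luminescence read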
Target sequence (P30291 whole entry K328M): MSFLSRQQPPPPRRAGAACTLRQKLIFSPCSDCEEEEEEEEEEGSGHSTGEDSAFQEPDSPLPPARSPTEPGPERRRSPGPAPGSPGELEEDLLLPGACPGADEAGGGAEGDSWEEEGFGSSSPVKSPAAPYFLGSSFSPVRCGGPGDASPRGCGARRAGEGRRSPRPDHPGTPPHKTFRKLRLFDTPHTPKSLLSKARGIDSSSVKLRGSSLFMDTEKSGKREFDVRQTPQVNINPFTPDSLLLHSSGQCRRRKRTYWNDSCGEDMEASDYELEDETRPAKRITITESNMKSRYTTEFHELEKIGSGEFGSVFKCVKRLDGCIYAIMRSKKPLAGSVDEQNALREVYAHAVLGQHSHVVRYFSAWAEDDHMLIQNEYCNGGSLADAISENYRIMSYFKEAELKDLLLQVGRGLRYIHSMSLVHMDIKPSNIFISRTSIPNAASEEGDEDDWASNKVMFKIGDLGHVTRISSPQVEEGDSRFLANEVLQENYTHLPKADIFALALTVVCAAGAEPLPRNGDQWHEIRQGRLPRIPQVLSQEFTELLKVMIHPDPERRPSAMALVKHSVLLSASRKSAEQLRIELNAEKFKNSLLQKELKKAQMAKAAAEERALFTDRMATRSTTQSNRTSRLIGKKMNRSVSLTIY
STAT1 activator: activators of IFN-gamma induced STAT1 signaling; NIH 3T3 STAT1-luciferase reporter, luminescence; 100% = IFN-gamma alone, no compound; activation (% of control), % at 5.5 µM; 200,000 compounds, 2.6% hits; AID 932;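 active = activation above the screen-wide mean activation plus 3 SD, cut at about 130% in these data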
APP 5UTR inh: APP translation inhibition; SH-SY5Y APP 5'UTR-luciferase reporter, luminescence; inhibition, % at 2 µM; 190,000 compounds, 0.82% hits; AID 1285;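 active = inhibition above a set limit, derived from the sample mean plus 3 SD, cut at about 45% in these data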
Hsp70 act: switches on Hsp70 transcription; HeLa Hsp70 promoter luciferase reporter, luminescence; scaled: vehicle 0, proteasome-inhibitor control 100%; activation, % at 10 µM; 200,000 compounds, 0.04% hits;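 active = activation above the mean across all tested compounds plus 3 SD, cutoff set per campaign, cut at about 5.5% in these data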
NF-kB expr up: compounds increasing NF-kB expression in human neuronal cells | 190,000 compounds, 1.6% hits | AID 1239 | NF-kB reporter expression; hits give high values | fold change at 12.5 µM; in the data active = fold change above about 3.3
A number is an active result; n = inactive; x = no result given. Rows were chosen to be rich in hits. Some 4.8% of all compounds tested hit in one or more screens of this group.

SMILES	APP 5'UTR act	Wee1 stabilizer	STAT1 activator	APP 5UTR inh	Hsp70 act	NF-kB expr up
Cc1ccc2nc(-c3ccc4c(c3)OCCO4)cn2c1	x	n	x	x	x	x
O=c1/c(=C/c2cn(-c3ccccc3)nc2-c2ccc(F)cc2)sc2nc3ccccc3n12	n	n	n	n	n	n
C/C(CC(=O)Nc1ccc2c(c1)OCO2)=N\NC(=O)c1ccc(N)cc1	x	9.6	x	x	x	x
CCOCC(=O)Nc1cc(C(=O)NCCc2ccccc2)ccc1Cl	n	n	130	n	n	n
O=c1c2ccccc2nnn1CSc1ccc2ccccc2n1	n	n	n	n	n	n
Cc1ccc(-n2ncc(C(=O)Nc3cc(Cl)ccc3Cl)c2C2CCNCC2)cc1	n	n	n	n	n	n
Cc1cc(Br)ccc1SCC(=O)OCC(=O)NC1CC1	n	10.4	n	n	n	n
COc1cc(Cl)cc(/C=C/c2ccc3ccccc3n2)c1OC(C)=O	155	n	n	n	n	n
Cc1ccc2nc(-c3ccc(NC(=O)C(C)N4C(=O)c5ccccc5C4=O)cc3)sc2c1 (configuration not stated)	n	n	141.2	n	n	n
N#Cc1c2c(c(Nc3ccccc3)n3c1nc1ccccc13)CCC2	n	n	n	n	n	n
O=C(Nc1ccccc1)Nc1ccc2ncoc2c1	n	n	132	n	n	n
COc1ccc(Cl)cc1-c1nc(-c2ccc(NC(=O)c3ccncc3)cc2)no1	n	n	n	n	n	x
Cc1ccc(Nc2nc(N)nc(-c3oc4ccccc4c3C)n2)cc1	n	n	156	92	n	x
CCn1c(SCC(=O)O)nnc1-c1ccccc1	n	n	n	n	n	n
O=C(CN1C(=O)CSc2ccc(C(F)(F)F)cc21)Nc1ccccc1	x	n	x	x	x	x
CCn1c(COc2cc(C)ccc2C(C)C)nnc1SCC(=O)Nc1nccs1	n	10.6	n	n	n	n
O=C(Nc1cccc2nsnc12)c1ccc2c(c1)OCCO2	n	n	132	n	n	n
COC(=O)COc1cccc2c(=O)n(CC(=O)NCc3ccc(F)cc3)ccc12	n	12	n	73	n	n
CN1CCN(c2ccc(NS(=O)(=O)c3ccc(Cl)cc3)cn2)CC1	n	n	n	n	n	n
CC(C)Cc1nnc(NC(=O)c2cc(-c3ccncc3)nc3ccccc23)s1	x	9.2	x	x	x	x
CC(C)NC(=O)C1CCN(C(=O)c2ccc(-c3ccccc3)cc2)CC1	x	10.8	n	x	n	n
CCOC(=O)/C(C#N)=C/c1ccc(OC(=O)c2ccccn2)cc1	n	n	n	n	n	n
Cc1nc(-c2cn[nH]c2-c2ccc(O)cc2O)cs1	n	9.0	n	n	n	n
Clc1ccc(OCc2nc(-c3ccccn3)no2)c(Br)c1	138	n	n	n	n	n
O=C(Nc1ccc(Oc2ccccc2)cc1)C1CCCO1 (configuration not stated)	n	n	132	n	n	n
SMILES	APP 5'UTR act	Wee1 stabilizer	STAT1 activator	APP 5UTR inh	Hsp70 act	NF-kB expr up
COc1ccccc1/C=N/N1C(=O)C2C3C=CC(CC3)C2C1=O (configuration not stated)	n	n	n	n	n	n
COc1ccc2nc(NC(=O)CSc3nnnn3C)sc2c1	n	n	142	n	n	n
C/C(=N/NC(=O)c1ccoc1C)c1ccc(N2CCOCC2)cc1	202	n	146	n	n	n
CCc1nnc(NC(=O)CSc2nnc3scc(-c4ccc(C)cc4)n23)s1	n	n	n	n	n	x
O=C(c1ccc(Cl)cc1)c1ccc(OCC(=O)N2CCOCC2)cc1	n	9.6	n	n	n	n
COc1ccc(NC(=O)c2sccc2C)c([N+](=O)[O-])c1	n	n	n	n	n	n
COc1ccc(Nc2nc(-c3cc4cccc(OC)c4oc3=O)cs2)cc1	n	n	n	n	n	n
Oc1ccccc1OCc1nc2ccccc2s1	154	n	n	n	n	3.4
N#Cc1c(NC(=O)c2cnccn2)sc2c1CCCC2	n	n	140	n	n	n
O=C(N/N=C/c1sc2ccccc2c1O)c1cccc2ccccc12	n	n	n	48	n	n
Cn1c(C2=C(O)CN(Cc3ccccc3)C2=N)nc2ccccc21	x	n	x	x	x	x
COc1ccc(/C=N/NC(=O)C(N)=O)c(OC)c1OC	n	n	n	n	n	n
O=C(N/N=C/c1ccc(-c2cccc([N+](=O)[O-])c2)o1)c1ccccc1O	n	n	n	n	n	n
CCOC(=O)c1ccccc1NC(=O)N[C@@H](C)C(=O)OC	n	n	n	n	n	n
CCSc1nc(-c2ccccc2)nc(C(Cl)Cl)n1	n	n	n	47	n	n
COc1ccc(-c2nc(N)ncc2-c2csc(C)n2)c(O)c1OC	n	n	n	n	n	n
Cc1cc(C)cc(C(=O)N2CC(=O)Nc3ccccc32)c1	n	n	n	92	n	n
CCn1cc(-c2cc(C(=O)O)c3ccccc3n2)c(C)n1	n	n	n	n	n	n
O=C(c1cc([N+](=O)[O-])ccc1N1CCOCC1)N1CCCC1	n	n	n	n	n	n
Cc1ccccc1-c1nc(Cc2ccccc2)no1	n	n	140	n	n	n
CCOc1ccc(-c2nc(-c3ccccc3C)no2)cc1	n	n	n	n	n	x
O=C(CCn1c(=O)oc2ccccc21)N1CCN(c2ccc(F)cc2)CC1	n	n	n	n	n	n
CCCCNC(=O)NC1(C(F)(F)F)Oc2ccccc2O1	n	n	n	n	n	n
CCC(=O)Nc1ccc(-c2csc(C)n2)cc1	n	n	n	n	n	n
CC(=O)N1CCN(c2ccc(NC(=O)c3ccc4c(c3)OCCO4)cc2)CC1	n	n	n	n	n	n
SMILES	APP 5'UTR act	Wee1 stabilizer	STAT1 activator	APP 5UTR inh	Hsp70 act	NF-kB expr up
O=C(Oc1cccc(Oc2ccccc2)c1)N1CCOCC1	n	n	n	n	n	n
O=C(Nc1ccc(-c2nc3ccccc3o2)cc1)C1CCCO1 (configuration not stated)	233	n	140	n	n	4.2
Cc1ccc(Nc2nc3ccccc3[nH]2)nc1	n	n	n	n	n	5.4
CC1CCCCC1NC(=O)COc1ccc(-n2cnnn2)cc1 (configuration not stated)	n	n	n	n	n	n
CCC(=O)NC(=S)Nc1ccc(-c2nc3ccccc3s2)cc1	n	n	141.6	n	n	n
O=C(CC1Oc2ccccc2NC1=O)NCc1ccccc1 (configuration not stated)	n	n	n	n	n	n
Nc1nnc(-c2ccc(Cl)cc2Cl)s1	n	n	147	n	n	n
Cc1ccn2cc(-c3cccc(NS(C)(=O)=O)c3)nc2c1	n	n	n	n	n	n
Fc1ccc(-c2csc(N3CCOCC3)n2)cc1	x	n	x	x	x	x

Screens: PubChem BioAssay, several laboratories
